Results published in ChEMBL document CHEMBL1201862, “PubChem BioAssay data set” (2004).
The whole screen tested about 400,000 compounds, of which about 2,100 (0.53%) were called active. Not shown: some 14% with an inconclusive outcome. No rule for the calls is given here. Shown is part of a subset that was picked to be rich in actives.

These molecules were tested against Ataxin-2 (Homo sapiens) (UniProt Q99700) (assay: qHTS for Inhibitors of ATXN expression.).
Chain of Ataxin-2 (Homo sapiens) (Q99700 whole entry): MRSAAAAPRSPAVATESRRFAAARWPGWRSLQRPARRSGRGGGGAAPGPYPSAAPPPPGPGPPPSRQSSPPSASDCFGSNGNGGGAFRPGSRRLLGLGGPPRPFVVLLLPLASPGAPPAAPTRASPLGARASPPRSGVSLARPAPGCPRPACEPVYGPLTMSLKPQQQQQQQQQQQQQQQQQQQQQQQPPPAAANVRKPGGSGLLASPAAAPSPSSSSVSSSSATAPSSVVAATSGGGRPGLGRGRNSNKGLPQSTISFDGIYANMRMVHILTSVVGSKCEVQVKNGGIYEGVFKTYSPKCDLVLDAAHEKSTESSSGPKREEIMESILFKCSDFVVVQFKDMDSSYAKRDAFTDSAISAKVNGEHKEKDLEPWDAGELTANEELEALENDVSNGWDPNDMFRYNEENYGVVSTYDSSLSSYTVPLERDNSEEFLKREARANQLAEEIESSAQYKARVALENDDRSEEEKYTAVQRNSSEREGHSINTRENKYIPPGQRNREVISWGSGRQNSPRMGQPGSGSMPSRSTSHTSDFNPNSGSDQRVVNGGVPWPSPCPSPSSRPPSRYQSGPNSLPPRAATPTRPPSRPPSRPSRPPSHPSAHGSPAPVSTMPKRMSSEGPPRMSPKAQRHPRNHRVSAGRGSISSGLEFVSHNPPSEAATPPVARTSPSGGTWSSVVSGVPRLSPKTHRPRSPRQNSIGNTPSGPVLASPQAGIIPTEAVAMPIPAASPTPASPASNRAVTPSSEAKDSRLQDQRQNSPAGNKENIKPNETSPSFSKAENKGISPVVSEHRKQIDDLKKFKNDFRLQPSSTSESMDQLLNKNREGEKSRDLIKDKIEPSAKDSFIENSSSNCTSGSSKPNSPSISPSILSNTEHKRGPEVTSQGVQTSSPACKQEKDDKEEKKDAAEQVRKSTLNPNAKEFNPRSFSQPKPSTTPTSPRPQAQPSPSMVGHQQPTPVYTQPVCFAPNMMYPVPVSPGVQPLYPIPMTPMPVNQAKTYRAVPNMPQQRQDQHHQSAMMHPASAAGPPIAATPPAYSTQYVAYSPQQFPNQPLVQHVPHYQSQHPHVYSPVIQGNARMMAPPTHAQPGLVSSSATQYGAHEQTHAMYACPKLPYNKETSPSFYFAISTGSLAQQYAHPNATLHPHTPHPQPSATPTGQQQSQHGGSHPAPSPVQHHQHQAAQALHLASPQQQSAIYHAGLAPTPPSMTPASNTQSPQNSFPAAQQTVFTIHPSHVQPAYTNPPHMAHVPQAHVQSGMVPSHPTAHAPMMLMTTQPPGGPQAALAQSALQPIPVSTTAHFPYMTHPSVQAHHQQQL
Format: functional
With COc1ccc(CCn2c(=S)[nH]c3ccc(N4CCOCC4)cc3c2=O)cc1OC the Potency was “inactive”.
For Oc1ccc(CN2CCc3ccccc3C2)c2cccnc12, the Potency was 7.94 µM (active).
For O=C(CNC(=O)c1ccccc1F)NCc1ccccn1, the Potency was “inactive”.
With OCCNc1c2ccccc2nc2c(F)c(F)c(F)c(F)c12 the Potency was “inactive”.
For O=C(C1=CC=CN2CCS(=O)(=O)N=C12)N1CCN(c2cccc(Cl)c2)CC1, the Potency was “inactive”.
For C=CCSc1nnc(C)c(/C=C/Nc2ccc(Cl)cc2)n1, the Potency was “inactive”.
C=C1C(=O)C2=CC1CCC(=O)C1(C)CCC(OC(C)=O)C(C)(C)C1CC2O (centres undefined) was tested, and the Potency was 28.2 µM (active).
With COc1ccc2sc(-c3ccc(N(C)C)cc3)c(C#Cc3cncn3C)c2c1 the Potency was “inactive”.
With CCOc1cc2c(cc1/C=C1/NC(=O)N(CC(=O)OC)C1=O)OCO2 the Potency was “inactive”.
CCCCCc1c(-c2cccc(OC)c2)ncn1CCc1ccccc1OC was tested, and the Potency was 31.6 µM (active).
In the case of CCCCNC(=O)c1cc2c(=O)n3cccc(C)c3nc2n(Cc2ccccc2)c1=N, the Potency was “inactive”.
With CCOC(=O)c1cc(C(=O)c2cc(Cl)ccc2O)coc1=N the Potency was “inactive”.
With CC1CN(Cc2cc(=O)oc3cc(O)c(Cl)cc23)CC(C)O1 (centres undefined) the Potency was “inactive”.
For COc1ccc(/N=c2\oc3ccc(OC)cc3cc2-c2nc3ccccc3[nH]2)cc1, the Potency was 31.6 µM (active).
O=C(/C=C/c1cn(CC(O)CN2CCCCCC2)c2ccccc12)c1ccccc1 (centres undefined) was tested, and the Potency was “inactive”.
With CCc1cc(C(=O)c2ccc(C)cc2)c(NC(=O)CCl)s1 the Potency was 31.6 µM (active).
For COc1cc([C@@H]2c3cc4c(cc3[C@@H](O)[C@H]3COC(=O)[C@H]23)OCO4)cc(OC)c1O[Si](C)(C)C(C)(C)C, the Potency was 39.8 µM (active).
CCOc1cccc2cc(-c3csc(NC(=O)CCC(=O)NCCN4CCCCC4C)n3)c(=O)oc12 (centres undefined) was tested, and the Potency was “inactive”.
In the case of COc1ccc2nc(O)c(C(=O)O)cc2c1, the Potency was “inactive”.
Cc1ccccc1C(=O)NCCCNC(=O)c1ccco1 was tested, and the Potency was “inactive”.
For Cn1c2ccccc2c(=O)c2ccc(Cl)cc21, the Potency was “inactive”.
COCCn1c(SCC(=O)Nc2ccc(NC(C)=O)cc2)nc2ccccc2c1=O was tested, and the Potency was “inactive”.
For O=C1NC[C@H](CCCCN2C[C@H](Cc3ccccc3)N(CCc3ccccc3)C(=O)C2=O)N(CCC2CCCCC2)C1=O, the Potency was 20 µM (active).
With CCNc1nc(N)c(C(=O)C23CC4CC(CC(C4)C2)C3)s1 the Potency was “inactive”.
In the case of Cc1ccc(CNC(=O)c2c(Nc3c(C)cccc3C)sc(C(=O)c3ccccc3)c2N)cc1, the Potency was 39.8 µM (active).
CC=Cc1cc2c(c(=O)o1)C(=O)C(O)C(C)O2 (centres undefined) was tested, and the Potency was 29.9 µM (active).
In the case of CCc1nnc(NC(=O)c2sc3nc(C)cc(COC)c3c2N)s1, the Potency was “inactive”.
With Cc1nn(Cc2ccccc2Cl)c(C)c1C(=O)N(C)CC(=O)Nc1cccc(F)c1 the Potency was “inactive”.
For COc1ccc(CNC(=O)c2c(Nc3ccccc3C)sc(C(=O)c3ccccc3)c2N)cc1, the Potency was 35.5 µM (active).
With CN(C)c1ccc(/C=C/c2nc3ccccc3c(=O)n2CCO)cc1 the Potency was “inactive”.
In the case of CC(NS(=O)(=O)c1ccc(Cl)c(Cl)c1)C(=O)OCC(=O)Nc1ccc2c(c1)OCO2 (centres undefined), the Potency was “inactive”.
For Cc1ccccc1C1(CC(=O)N2CCCC2c2nccs2)CC(=O)N(C2CCCC2)C1=O (centres undefined), the Potency was “inactive”.
With C[C@H](CO)N1C[C@H](C)[C@@H](CN(C)Cc2ccc(Cl)c(Cl)c2)Oc2c(NC(=O)C3CC3)cccc2C1=O the Potency was 28.2 µM (active).
COc1ccccc1OCCn1c(C)c(C=O)c2ccccc21 was tested, and the Potency was “inactive”.
CN1CCN(C(=O)c2cc3nc(-c4ccco4)cc(C(F)(F)F)n3n2)CC1 was tested, and the Potency was “inactive”.
For CCCCOc1c(C(=O)Nc2ccccc2)nnn1-c1ccccc1, the Potency was “inactive”.
With COc1cc(OC)c(OC)cc1CN1CCc2nc(Nc3ccc4c(c3)OCCO4)ncc2C1 the Potency was “inactive”.
For OCCCc1nc2n(n1)C(c1ccccc1Cl)C=C(c1cccs1)N2 (centres undefined), the Potency was “inactive”.
O=C(Cc1cccc2ccccc12)Nc1cc(C(=O)O)cc(C(=O)O)c1 was tested, and the Potency was “inactive”.
For CCOc1cccc(C2c3c(-c4cc(C)ccc4O)n[nH]c3C(=O)N2Cc2ccco2)c1 (centres undefined), the Potency was 39.8 µM (active).
With O=C(CCl)N1N=C(c2cccs2)CC1c1ccco1 (centres undefined) the Potency was 5.32 µM (active).
With COc1ccc(C2CC(c3ccccc3)=NN2c2ccc(Cl)c(C(=O)O)c2)cc1 (centres undefined) the Potency was “inactive”.
CCN(CC)CCCNc1oc(/C=C/c2ccccc2)nc1C#N was tested, and the Potency was “inactive”.
O=C(Cn1ncc2c1-c1ccccc1OC2)Nc1ccc(Cl)cn1 was tested, and the Potency was “inactive”.
In the case of Cc1ccccc1Cn1c(CN2CCC(C(=O)NCc3cccnc3)CC2)cc2ccccc21, the Potency was 31.6 µM (active).
Cc1cc(Nc2cccc(O)c2)c2cccc(Br)c2n1 was tested, and the Potency was 8.91 µM (active).
In the case of CCOc1cc(C2C3=C(CCCC3=O)N(CCC(=O)O)C3=C2C(=O)CCC3)ccc1OS(=O)(=O)c1ccc(C)cc1, the Potency was “inactive”.
CCCCNc1ccc2c3c(cccc13)C(=O)N(CCCC)C2=O was tested, and the Potency was “inactive”.
For CCOc1cc(C(N)=O)cc(Br)c1OCc1ccccc1, the Potency was “inactive”.
For c1cn2c(NC3CCCCC3)c(-c3ccc(SC4CCCCC4)cc3)nc2cn1, the Potency was “inactive”.
For Cc1cc(=O)oc2c(CN3CCN(CCO)CC3)c(O)ccc12, the Potency was “inactive”.
In the case of Cc1oc(CC(C)C)cc1C(=O)NCCCC(=O)O, the Potency was “inactive”.
For Cc1ccccc1CS(=O)(=O)Cc1ccc(C(=O)NCCCN2CC(C)CC(C)C2)o1 (centres undefined), the Potency was 8.91 µM (active).
For CCOC(=O)c1c(NC(=O)Nc2ccc(C)cc2)sc2c1CCN(C)C2, the Potency was “inactive”.
With Cc1ccc(S(=O)(=O)NC(C)C(=O)OCC(=O)Nc2sccc2C(N)=O)cc1 (centres undefined) the Potency was “inactive”.
For CC(C)(C)C(=O)/C(=C/c1ccncc1)n1cncn1, the Potency was 20 µM (active).
C=CCNC(S)=Nc1ccc(Br)cc1F was tested, and the Potency was “inactive”.
For O=C(O)c1ccc(NS(=O)(=O)c2ccc(NC(=O)c3ccccc3Cl)cc2)cc1, the Potency was “inactive”.
In the case of CSc1nc2sc3c(c2c(=O)n1CC(C)C)CC(C)(C)OC3, the Potency was “inactive”.
With C/C(=N/NC(=O)c1sc(NS(=O)(=O)c2ccc(C)cc2)nc1C)c1sc(N)nc1C the Potency was “inactive”.
In the case of O=C(COC(=O)Cc1ccsc1)NNC(=O)c1ccccc1, the Potency was “inactive”.
For CCNc1nc(SCC(N)=O)nc2sc3c(c12)CCN(C)C3, the Potency was “inactive”.
For CC1Cc2ccccc2N1C(=O)COC(=O)c1ccc(N(C)C)cc1 (centres undefined), the Potency was “inactive”.
For Cc1ccc(Nc2cc(C)nc3nc(Cc4ccc(Cl)cc4)nn23)cc1, the Potency was 22.4 µM (active).
COc1ccc(OC)c(C2c3c(-c4ccc(Br)cc4)n[nH]c3C(=O)N2c2ccc(Cl)cc2)c1 (centres undefined) was tested, and the Potency was 39.8 µM (active).
O=S(=O)(N/N=C1\CCCc2ccccc21)c1ccccc1 was tested, and the Potency was “inactive”.
For CCOC(=O)C1=NN(C(=O)c2ccc(OC)cc2)C(O)(c2ccc(Cl)cc2)C1 (centres undefined), the Potency was “inactive”.
CCCn1c(N)c(C(=O)CSc2nncs2)c(=O)[nH]c1=O was tested, and the Potency was “inactive”.
With CC(C)OC(=O)c1ccc(NCc2cc(O)ccc2O)cc1Cl the Potency was 20 µM (active).
With O=C(Oc1c(CN2CCOCC2)cc(Cl)c2cccnc12)c1ccccc1F the Potency was “inactive”.
In the case of CCOC(=O)c1ccc(NC(=O)CC2Nc3ccccc3NC2=O)cc1 (centres undefined), the Potency was “inactive”.
With CCC(=O)NC(=S)Nc1ccc(S(=O)(=O)NC2CCCCC2)cc1 the Potency was “inactive”.
With CCN1C=C(C(=O)OC)C(c2cccc(C)c2)C(C(=O)OC)=C1 the Potency was “inactive”.
O=S(=O)(O)c1ccc(N2N=C(c3ccccc3)CC2c2ccccc2)cc1 (centres undefined) was tested, and the Potency was “inactive”.
For Cn1c(S(=O)(=O)c2ccc([N+](=O)[O-])cc2)nc(Br)c1Br, the Potency was “inactive”.
COc1ccccc1-c1sc2ccccc2c1-c1ccc(OCCN2CCCCC2)cc1 was tested, and the Potency was 35.5 µM (active).
In the case of C#CCOCCOCCOCCNc1nc(N2CCN(C(=O)CCCCCCCCCCNC(=O)[C@H]([C@@H](C)CC)n3cc(CCCCN=C(N)N)nn3)CC2)nc(N2CCN(C(=O)CCCCCCCCCCNC(=O)[C@H](CO)n3cc(CCCSC)nn3)CC2)n1, the Potency was 35.5 µM (active).
For COc1cccc(N/C=C/C(=O)c2ccc(Cl)cc2)c1, the Potency was “inactive”.
With Clc1ccc(-c2nc3cnccn3c2NC2CCCC2)cc1 the Potency was “inactive”.
Cc1cccc(/C=N/c2sc3c(c2C#N)CCN(Cc2ccccc2)C3)c1O was tested, and the Potency was “inactive”.
In the case of COc1cc(OC)c(NC(C)C(=O)NCc2ccccc2)cc1Cl (centres undefined), the Potency was “inactive”.
In the case of Cc1ccc(C2CC(c3cccs3)=NN2C(=O)CCl)cc1 (centres undefined), the Potency was 25.1 µM (active).
For O=C(COC(=O)CCS(=O)(=O)c1ccccc1)Nc1ccccc1, the Potency was “inactive”.
In the case of CCCCCCCCN1C(=O)[C@H](CC(=O)N2CCN(C(=O)c3ccco3)CC2)C[C@@]2(C(=O)OCC)CCCC=C12, the Potency was 14.1 µM (active).
CCOc1ccc(S(=O)(=O)[N-]c2nc3ccccc3nc2-[n+]2ccc(NC(=O)c3cccs3)cc2)cc1 was tested, and the Potency was “inactive”.
Clc1ccc(/C=N/N2CCN(Cc3ccccc3)CC2)cc1 was tested, and the Potency was “inactive”.
With O=C(OCC(=O)N(c1ccccc1)C1CCCCC1)c1ccc(CO)cc1 the Potency was “inactive”.
For Oc1cccc2ccc(Nc3ccccn3)nc12, the Potency was 39.8 µM (active).
With CCc1cc(=O)oc2c(CN3CCCC3)c(O)c(Cl)cc12 the Potency was “inactive”.
In the case of CCC(=O)c1cc2c(C)cc(=O)oc2c(C)c1OC(C)=O, the Potency was “inactive”.
With O=C(CSc1nc(-c2ccc(F)cc2)[nH]c1-c1ccc(F)cc1)Nc1ccc2c(c1)OCCO2 the Potency was 39.8 µM (active).
In the case of COc1ccccc1NC(=O)CN1CCN(CC(=O)Nc2ccc(Cl)c(C(F)(F)F)c2)CC1, the Potency was 44.7 µM (active).
For Cc1nc(Cl)c2c(n1)N=C1CCCC(O)=C1O2, the Potency was “inactive”.
For O=S(=O)(Nc1ccc(C(O)(C(F)(F)F)C(F)(F)F)cc1)c1cccc2ccccc12, the Potency was 44.7 µM (active).
